Data published in PubChem BioAssay (NCATS).
“And” between values parts separate entries of the source, which are not always exact repeats. Equal values may be shown once. Inconclusive results are not listed. The source made the active and inactive calls. Unless noted, the call rests on the fitted dose curve; in most records, active means well fitted curve in the direction sought with a large enough effect; inconclusive means small, poorly fitted or top-dose-only effect, or another doubt; inactive means no such curve, though single readings can be large; an effect the other way counts as inactive or inconclusive.

What was measured:
[1] = target: Glucocorticoid receptor (Homo sapiens) (UniProt P04150); assay: qHTS assay for small molecule antagonists of glucocorticoid receptor signaling (AID 588533; active means well fitted inhibition curve with a large enough effect in the signal ratio, with a control signal flat, not every such curve was filed as active; the % refers to the signal ratio; further: potency means the concentration at half of the fitted maximal effect)
Outline: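 Antagonist-mode qHTS: compound titrations added to GRE-bla HeLa cells, then dexamethasone 2 nM final; 18 h, 37 C. CCF4 FRET fluorescence normalized to dexamethasone and DMSO; IC50 from Hill fit.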

[2] = target: Vitamin D3 receptor (Homo sapiens) (UniProt P11473); assay: qHTS assay for small molecule antagonists of vitamin D receptor signaling (AID 588541; calls by dose curve;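 further: receptor activated by calcitriol during compound treatment; series mostly up to about 77 µM; on the % scale 0 is the no-effect control and ±100 the full control effect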)
Outline: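 VDR-UAS-bla HEK293T cells in 2% charcoal-stripped FBS were stimulated with 1-alpha,25-dihydroxyvitamin D3 (3 nM final) plus compound for 16 h at 37 C. The beta-lactamase CCF4 readout was normalized to 50 nM agonist and DMSO, and Hill fits gave IC50.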

[3] = target: Vitamin D3 receptor (Homo sapiens) (UniProt P11473); assay: qHTS assay for small molecule agonists of vitamin D receptor signaling (AID 588543; calls by dose curve;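 further: 0% = DMSO basal and 100% = reference agonist control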)
Outline: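 β-lactamase reporter, VDR-UAS-bla HEK293T, agonist mode. Cells plated 5 h at 37 °C, compound titration 16 h at 37 °C, CCF4 dye 2 h RT, ratio 460/530 nm. Hill fit → EC50, efficacy vs 50 nM 1α,25-(OH)2D3.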

[4] = target: Thyroid hormone receptor beta (Homo sapiens) (UniProt P10828); assay: qHTS assay for small molecule agonists of thyroid hormone receptor beta signaling (AID 588545; calls by dose curve)
Outline: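 HEK 293 TR-UAS-bla; agonist mode; 18 hrs, 37 C; CCF4, ex 405/em 460 and 530 nm; norm. T3 10 nM = 100%, DMSO = 0%; Hill fit → EC50, efficacy.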

[5] = qHTS assay for small molecule activators of the p53 signaling pathway (AID 651743; active means well fitted activation curve with a large enough effect in the signal ratio, not every such curve was filed as active; the % refers to the signal ratio; further: series mostly up to about 92 µM; % of control where 0% means no effect); settings: HCT-116 p53RE-bla, beta-lactamase FRET ratio, 16 h; activation: stronger effect = higher value
Outline: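 Following 16 hours of compound exposure at 37 C, HCT-116 cells bearing the p53RE-bla reporter were loaded with LiveBLAzer B/G FRET substrate for 2 hours at room temperature and fluorescence intensity was recorded.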

[6] = qHTS assay for environmental chemicals that activate the Aryl hydrocarbon Receptor (AhR) signaling pathway (AID 651777); settings: 1A2-DRE human hepatoma cells, luciferase, 24 h; activation: stronger effect = higher value; further: % of control where 0% means no effect; nearly all actives have a fitted effect of over 15% in size
Outline: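 Luminescence (One-Glo, 30 min, room temperature) reports AhR-driven luciferase in stably transfected human hepatoma cells bearing DRE and CYP1A2 promoter. Cells (1,200/well) were treated with compound for 24 hr at 37 C in qHTS format.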

[7] = target: Peroxisome proliferator-activated receptor alpha (Homo sapiens) (UniProt Q07869); assay: qHTS assay for small molecule agonists of the peroxisome proliferator-activated receptor alpha (PPARalpha) signaling pathway (AID 651778); settings: PathHunter PPARalpha complementation, chemiluminescence, 6 h; max response: stronger effect = higher value; further: % of control where 0% means no effect
Outline: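 Enzyme-fragment complementation assay in which ligand-bound PPARalpha translocates and forms an active enzyme that generates chemiluminescence. Cells were plated overnight, exposed to compound for 6 hr at 37 C, and then given detection reagent for 60 min at room temperature.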

[8] = qHTS assay for small molecule agonists of the antioxidant response element (ARE) signaling pathway measured by Nrf2-dependant transcriptional activity (AID 720636; active means well fitted curve in the direction sought with a large enough effect in the repeat runs; an effect the other way counts as inactive or inconclusive; further: potency means the concentration at half of the fitted maximal effect; on activation: % of control where 0% means no effect)
Outline: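 Nrf2-dependent transcription read as ONE-Glo luciferase signal from ARE-luc HepG2 reporter cells after 16 hr compound treatment at 37 C, 5% CO2, in assay medium with 1% dialyzed FBS.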

[9] = qHTS assay for small molecule agonists of the antioxidant response element (ARE) signaling pathway measured by Nrf2-dependant transcriptional activity - cell viability counter screen (AID 720653; active means well fitted curve in the direction sought with a large enough effect in the repeat runs; an effect the other way counts as inactive or inconclusive; further: on the % scale 0 is the no-effect control and ±100 the full control effect); settings: ARE-bla HepG2 viability, CellTiter-Glo ATP luminescence, 16 h; max response: stronger effect = lower value
Outline: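 ARE-bla HepG2 cells treated with compounds for 16 h at 37C; this counter screen measures viability as intracellular ATP by CellTiter-Glo luminescence after 30 min at room temperature.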

[10] = qHTS assay for cell viability of HEK293 cells (AID 743288); settings: ATP luminescence (CellTiter-Glo), 18 h; max response: stronger effect = lower value; further: nearly all actives have a fitted effect of over 50% in size; further: potency means the concentration at half of the fitted maximal effect; on max response: on the % scale 0 is the no-effect control and ±100 the full control effect
Outline: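 ATP luminescence (CellTiter-Glo) reports metabolically competent cell number after parental HEK293 cells, 2,000/well, were treated with DMSO-dissolved compounds for 18 h at 37 C; reagent incubation 30 min, room temperature.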

[11] = qHTS assay for cell viability of the p53RE-bla HCT-116 cell line (AID 743292); further: on the % scale 0 is the no-effect control and ±100 the full control effect; nearly all actives have a fitted effect of over 55% in size
Outline: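 ATP-based luminescent viability (CellTiter-Glo, 30 min RT) after 16 h compound treatment at 37 C of p53RE-bla HCT-116 cells, seeded at 4,000 cells/well and rested 5 h before dosing.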

[12] = target: Bile acid receptor (Homo sapiens) (UniProt Q96RI1); assay: qHTS assay for small molecule agonists of farnesoid X receptor signaling (AID 588527; calls by dose curve;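 further: series mostly up to about 77 µM; 0% = vehicle basal and 100% = reference agonist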); settings: HEK293T FXR-UAS-bla, beta-lactamase ratio, 16 h; activation: stronger effect = higher value
Outline: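 FXR-UAS-bla HEK293T, 10% dialyzed FBS; cpds up to 92 uM titration, 16 h 37 C; CCF4 dye 2 h RT; fluorescence. Normalized to chenodeoxycholic acid 100 uM (100%) and DMSO (0%); Hill fit gives EC50, efficacy.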

[13] = target: Peroxisome proliferator-activated receptor delta (Homo sapiens) (UniProt Q03181); assay: qHTS assay for small molecule agonists of peroxisome proliferator-activated receptor delta signaling (AID 588534; calls by dose curve;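 further: 0% = DMSO basal wells and 100% = positive control agonist at 10 µM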)
Outline: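 Agonist-mode qHTS; reporter cells, 5 hrs 37 C pre-incubation; compound titration, 18 hrs 37 C; CCF4 dye, 2 hrs RT; fluorescence read. EC50/efficacy via Hill fit.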

[14] = qHTS assay for small molecule antagonists of peroxisome proliferator-activated receptor delta signaling (AID 588535); settings: HEK293T PPARd-UAS-bla, beta-lactamase FRET ratio, 18 h; 460 nm channel;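 further: cells co-treated with a PPAR-delta agonist as stimulator during compound exposure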
Outline: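 Fluorescence from CCF4-loaded GeneBLAzer PPAR-delta-UAS-bla HEK293T cells (2 hrs RT loading) quantified reporter inhibition after an 18 hr, 37 C compound exposure across a titration.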

[15] = qHTS assay for small molecule agonists of retinoid X receptor alpha signaling (AID 588544; calls by dose curve;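 on activation: 0% = DMSO basal wells and 100% = reference agonist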); settings: HEK293T RXRa-UAS-bla, beta-lactamase reporter, 18 h; 530 nm emission
[16] = target: Retinoic acid receptor RXR-alpha (Homo sapiens) (UniProt P19793); assay: as above
[17] = qHTS assay for small molecule antagonists of retinoid X receptor alpha signaling (AID 588546; active means well fitted inhibition curve with a large enough effect in the signal ratio, with a control signal flat, not every such curve was filed as active; the % refers to the signal ratio; further: potency means the concentration at half of the fitted maximal effect); settings: HEK293T RXRa-UAS-bla, beta-lactamase ratio, antagonist mode; measured here: W530 green channel, cytotoxicity proxy
Outline: (§1)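 Beta-lactamase reporter inhibition, read as CCF4 fluorescence ratio (ex 405, em 460/530 nm) after 2 h at RT. HEK293T UAS-bla cells, 2500/well, were stimulated with 9-cis-RA at 500 or 100 nM final alongside test compound for 18 h at 37 C.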

[18] = target: Retinoic acid receptor RXR-alpha (Homo sapiens) (UniProt P19793); assay: as above; settings: HEK293T RXRa-UAS-bla, beta-lactamase ratio, antagonist mode
Outline: as §1

[19] = target: Thyroid hormone receptor beta (Homo sapiens) (UniProt P10828); assay: qHTS assay for small molecule antagonists of thyroid hormone receptor beta signaling (AID 588547; active means well fitted inhibition curve with a large enough effect in the signal ratio, with a control signal flat, not every such curve was filed as active; the % refers to the signal ratio;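 further: cells stimulated with 0.4 nM T3 agonist during compound exposure; series mostly up to about 77 µM; on the % scale 0 is the no-effect control and ±100 the full control effect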); settings: TR-UAS-bla HEK293, beta-lactamase ratio, antagonist mode, 18 h
Outline: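 TR-UAS-bla GripTite HEK293 cells in 2% charcoal/dextran FBS medium; compounds 0.59 nM to 92 uM with T3 at 0.4nM final, 18 h at 37 C. Beta-lactamase read by CCF4 fluorescence (460/530 nm); Hill fits gave IC50 and efficacy.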

[20] = target: Nuclear receptor subfamily 1 group I member 2 (Rattus norvegicus) (UniProt Q9R1A7); assay: qHTS assay for small molecule activators of the rat pregnane X receptor (rPXR) signaling pathway (AID 651751; call rule not given here; further: 0% is about no effect); settings: rPXR reporter cells, luciferase (One-Glo), 24 h
Sequence of Nuclear receptor subfamily 1 group I member 2 (Rattus norvegicus) (Q9R1A7 whole entry, looked up): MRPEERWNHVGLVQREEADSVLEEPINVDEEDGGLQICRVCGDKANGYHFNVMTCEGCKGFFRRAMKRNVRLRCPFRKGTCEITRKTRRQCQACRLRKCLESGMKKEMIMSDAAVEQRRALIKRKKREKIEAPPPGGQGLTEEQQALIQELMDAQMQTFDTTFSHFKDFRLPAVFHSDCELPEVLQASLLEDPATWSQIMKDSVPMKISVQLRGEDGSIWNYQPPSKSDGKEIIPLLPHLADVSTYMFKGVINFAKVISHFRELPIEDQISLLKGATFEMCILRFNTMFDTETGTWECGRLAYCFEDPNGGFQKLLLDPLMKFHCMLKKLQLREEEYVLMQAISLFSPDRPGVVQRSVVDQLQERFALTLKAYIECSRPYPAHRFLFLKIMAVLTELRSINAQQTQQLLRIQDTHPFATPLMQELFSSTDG

Sequence of Peroxisome proliferator-activated receptor alpha (Homo sapiens) (Q07869 whole entry, looked up, the tested form may be a part): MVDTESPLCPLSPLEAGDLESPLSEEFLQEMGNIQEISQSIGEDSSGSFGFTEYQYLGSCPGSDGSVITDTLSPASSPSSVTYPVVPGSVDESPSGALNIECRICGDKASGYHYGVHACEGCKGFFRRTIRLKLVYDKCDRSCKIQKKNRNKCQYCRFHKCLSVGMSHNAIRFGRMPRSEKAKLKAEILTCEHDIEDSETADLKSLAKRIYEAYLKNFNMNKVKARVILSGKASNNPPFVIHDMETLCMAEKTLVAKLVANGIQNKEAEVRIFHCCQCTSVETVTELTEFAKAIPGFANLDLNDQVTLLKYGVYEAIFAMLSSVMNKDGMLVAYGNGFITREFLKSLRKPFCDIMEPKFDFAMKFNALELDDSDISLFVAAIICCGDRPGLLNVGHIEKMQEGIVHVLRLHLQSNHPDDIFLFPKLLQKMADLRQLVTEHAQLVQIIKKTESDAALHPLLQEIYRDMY
Sequence of Bile acid receptor (Homo sapiens) (Q96RI1 whole entry, looked up): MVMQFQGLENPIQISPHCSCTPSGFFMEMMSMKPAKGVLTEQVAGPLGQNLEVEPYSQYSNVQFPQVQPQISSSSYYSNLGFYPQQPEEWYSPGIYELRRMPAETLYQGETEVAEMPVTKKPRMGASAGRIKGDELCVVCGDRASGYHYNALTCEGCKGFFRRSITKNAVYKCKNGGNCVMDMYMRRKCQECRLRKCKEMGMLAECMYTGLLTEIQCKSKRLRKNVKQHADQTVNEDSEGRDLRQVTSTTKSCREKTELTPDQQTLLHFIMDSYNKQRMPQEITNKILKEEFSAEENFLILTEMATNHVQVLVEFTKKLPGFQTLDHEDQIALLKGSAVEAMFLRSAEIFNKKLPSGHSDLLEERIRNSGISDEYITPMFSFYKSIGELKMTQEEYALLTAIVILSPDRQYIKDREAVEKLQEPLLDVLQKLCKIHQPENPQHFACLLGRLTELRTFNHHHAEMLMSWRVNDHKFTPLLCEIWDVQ
Sequence of Peroxisome proliferator-activated receptor delta (Homo sapiens) (Q03181 whole entry, looked up): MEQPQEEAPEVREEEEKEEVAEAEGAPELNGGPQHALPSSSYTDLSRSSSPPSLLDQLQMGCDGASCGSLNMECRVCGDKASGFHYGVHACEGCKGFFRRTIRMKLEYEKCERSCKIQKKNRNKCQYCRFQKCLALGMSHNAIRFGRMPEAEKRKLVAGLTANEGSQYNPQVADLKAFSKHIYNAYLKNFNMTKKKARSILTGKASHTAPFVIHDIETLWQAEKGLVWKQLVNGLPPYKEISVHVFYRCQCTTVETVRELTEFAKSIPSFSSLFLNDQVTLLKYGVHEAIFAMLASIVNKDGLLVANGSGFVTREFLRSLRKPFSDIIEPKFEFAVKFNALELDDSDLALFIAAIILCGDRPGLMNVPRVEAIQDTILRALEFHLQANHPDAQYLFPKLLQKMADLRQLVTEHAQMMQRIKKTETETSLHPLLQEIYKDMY
Sequence of Thyroid hormone receptor beta (Homo sapiens) (P10828 whole entry, looked up): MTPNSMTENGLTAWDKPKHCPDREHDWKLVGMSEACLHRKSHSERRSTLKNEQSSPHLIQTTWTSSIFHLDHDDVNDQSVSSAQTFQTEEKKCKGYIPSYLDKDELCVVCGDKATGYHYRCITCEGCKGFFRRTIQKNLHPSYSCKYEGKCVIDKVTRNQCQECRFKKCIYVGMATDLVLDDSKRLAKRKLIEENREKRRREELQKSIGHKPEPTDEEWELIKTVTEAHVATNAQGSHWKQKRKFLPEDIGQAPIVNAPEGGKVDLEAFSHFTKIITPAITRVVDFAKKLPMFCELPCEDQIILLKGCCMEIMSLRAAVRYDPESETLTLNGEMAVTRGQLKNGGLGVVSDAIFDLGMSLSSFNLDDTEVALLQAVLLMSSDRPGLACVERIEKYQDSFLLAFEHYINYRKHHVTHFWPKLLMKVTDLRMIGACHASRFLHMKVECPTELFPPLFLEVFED
Sequence of Retinoic acid receptor RXR-alpha (Homo sapiens) (P19793 whole entry, looked up): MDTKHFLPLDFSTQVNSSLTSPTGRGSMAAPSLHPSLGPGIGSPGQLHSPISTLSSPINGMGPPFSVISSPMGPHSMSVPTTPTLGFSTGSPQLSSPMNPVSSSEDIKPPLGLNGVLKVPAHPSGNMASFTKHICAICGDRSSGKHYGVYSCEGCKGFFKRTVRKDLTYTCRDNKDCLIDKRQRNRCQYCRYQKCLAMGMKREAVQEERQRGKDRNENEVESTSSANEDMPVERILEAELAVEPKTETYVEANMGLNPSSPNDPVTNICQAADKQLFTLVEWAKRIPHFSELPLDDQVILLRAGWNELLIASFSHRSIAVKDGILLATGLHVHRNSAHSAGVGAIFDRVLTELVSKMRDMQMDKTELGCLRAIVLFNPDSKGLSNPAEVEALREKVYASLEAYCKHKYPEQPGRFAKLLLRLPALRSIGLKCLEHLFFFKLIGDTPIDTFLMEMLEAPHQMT
Sequence of Vitamin D3 receptor (Homo sapiens) (P11473 whole entry, looked up): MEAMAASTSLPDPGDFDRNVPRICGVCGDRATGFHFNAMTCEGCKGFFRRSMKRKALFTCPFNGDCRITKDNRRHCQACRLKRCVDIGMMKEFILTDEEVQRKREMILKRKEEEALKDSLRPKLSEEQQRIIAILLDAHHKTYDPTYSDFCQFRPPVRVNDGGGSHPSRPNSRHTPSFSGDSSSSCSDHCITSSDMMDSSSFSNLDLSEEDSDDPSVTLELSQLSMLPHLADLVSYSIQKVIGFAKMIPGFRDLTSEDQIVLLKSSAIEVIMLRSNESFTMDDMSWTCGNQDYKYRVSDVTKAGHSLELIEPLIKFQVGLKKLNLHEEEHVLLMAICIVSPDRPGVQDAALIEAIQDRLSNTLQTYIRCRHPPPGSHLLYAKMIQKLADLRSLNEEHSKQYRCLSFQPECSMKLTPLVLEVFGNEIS
Sequence of Glucocorticoid receptor (Homo sapiens) (P04150 whole entry, looked up): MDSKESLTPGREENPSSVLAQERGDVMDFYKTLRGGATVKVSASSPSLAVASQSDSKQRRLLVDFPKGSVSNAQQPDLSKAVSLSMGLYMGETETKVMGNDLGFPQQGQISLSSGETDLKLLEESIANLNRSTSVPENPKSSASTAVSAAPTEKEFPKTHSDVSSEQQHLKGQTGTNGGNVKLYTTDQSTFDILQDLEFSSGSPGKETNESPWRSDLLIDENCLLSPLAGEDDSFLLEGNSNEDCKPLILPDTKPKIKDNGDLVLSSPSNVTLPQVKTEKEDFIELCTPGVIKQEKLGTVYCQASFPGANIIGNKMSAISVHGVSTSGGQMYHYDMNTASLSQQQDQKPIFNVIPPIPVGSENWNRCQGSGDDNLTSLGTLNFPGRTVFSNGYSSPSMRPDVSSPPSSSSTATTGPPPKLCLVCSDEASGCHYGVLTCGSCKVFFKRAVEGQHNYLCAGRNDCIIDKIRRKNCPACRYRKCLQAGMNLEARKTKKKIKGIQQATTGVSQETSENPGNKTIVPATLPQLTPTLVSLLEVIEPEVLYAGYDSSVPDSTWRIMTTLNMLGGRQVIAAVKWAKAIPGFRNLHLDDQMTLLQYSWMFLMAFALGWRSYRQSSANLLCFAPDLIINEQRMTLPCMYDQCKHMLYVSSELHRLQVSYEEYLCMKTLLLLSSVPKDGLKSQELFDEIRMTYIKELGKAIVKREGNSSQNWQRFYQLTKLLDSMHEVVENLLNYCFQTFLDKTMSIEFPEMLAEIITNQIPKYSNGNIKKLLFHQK

C[C@H]1[C@H](c2ccc(Cl)cc2)SC(=O)N1C(=O)NC1CCCCC1
inactive: Potency [1] | Potency [2] | outcome [3] | Potency [4] | activation [5] 4.32% | activation [6] 6.81% | max response [7] -4.71% | Potency [8] | max response [9] -8.81% | max response [10] -26% | Potency [11]

COc1cccc(C(=O)NN(C(=O)c2cc(C)cc(C)c2)C(C)(C)C)c1C
-5.99%: max response [17]
inactive: activation [12] 4% | outcome [13] | Potency [2] | Potency [16] | Potency [4] | max response [18] -0.788% | activity change % (negative = inhibition) [19] -4.61% | activation [5] -3.69% | activation [6] 1.74% | max response [7] 0.438% | Potency [8] | max response [9] 2.48% | max response [10] -4.45% | Potency [11]
-0.516%: max response [14]
-2.17%: max response [15]

C=CC(=O)OCC(CC)(COC(=O)C=C)COC(=O)C=C
23.9%: max response [17]
active: Potency [1] 44.7 µM | Potency [18] 44.7 µM | Potency [8] 61.1 µM | Potency [10] 50.1 µM
inactive: outcome [13] | outcome [3] | activation [6] 9.7% | max response [7] -1.24% | max response [9] -3.3% | Potency [11] | max response [20] -14.4%

c1ccc2c(c1)[nH]c1ccccc12
inactive: Potency [8]

CC(C)COP(=O)(OCC(C)C)OCC(C)C
-15.8%: max response [15]
-13.9%: max response [17]
21.8%: max response [14]
inactive: activation [12] 4.76% | Potency [1] | outcome [13] | Potency [2] | outcome [3] | Potency [16] | Potency [4] | max response [18] 3.45% | activity change % (negative = inhibition) [19] -6.4% | activation [5] -2.4% | activation [6] -1.96% | max response [7] -1.01% | Potency [8] | max response [9] -13.2% | max response [10] -10% | Potency [11] | max response [20] -5.22%

CCCN(CCOc1c(Cl)cc(Cl)cc1Cl)C(=O)n1ccnc1
26.8% and 55.9%: max response [14]
inactive: activation [12] 4.58% | Potency [1] | outcome [13] | Potency [4] | activity change % (negative = inhibition) [19] 22.9% | max response [7] -1.45% and -1.52% | Potency [8] | max response [9] -20.2% and 3.11% | max response [10] -28.6% and -28.7% | Potency [11]

CCNS(=O)(=O)C(F)(F)C(F)(F)C(F)(F)C(F)(F)C(F)(F)C(F)(F)C(F)(F)C(F)(F)F
-20.7%: max response [14]
-3.73%: max response [15]
-8.67%: max response [17]
inactive: outcome [13] | outcome [3] | Potency [16] | Potency [4] | max response [18] 6.49% | activity change % (negative = inhibition) [19] 23.1% | activation [6] 1.24% | max response [7] 5.8% | Potency [8] | max response [9] -7.97% | max response [10] -20.2% | Potency [11] | max response [20] 2.04%
